HIF activator = HIF pathway transcriptional activators, primary screen, cell-based, U2OS HRE-luciferase, luminescence; 0.32% of 300,000 active; AID 1910, 2009; activation, % at 7.5 µM (by protocol); U2OS HRE-luciferase reporter; normalized: DMSO 0%, desferrioxamine 100%;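 active = mean activation of at least 10% of the iron chelator positive control signal, with at least half of replicates also reaching 10%; inconclusive = mean and replicate majority disagree about reaching 10%; inactive = mean and most replicates under 10%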
aSyn UTR inh = MLPCN primary screen, SNCA 5' untranslated region | alpha-synuclein 5'UTR reporter, inhibitor activity | inhibition, % (tested at 7.5 µM) | 0.82% of 300,000 active | AID 1813, 2009; in the data active = inhibition above about 60%; inconclusive = no clear call, values can overlap the other calls;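 also: H4 neuroglioblastoma cells stably carrying SNCA 5'UTR luciferase fusion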
KLF5 inhibitor = KLF5 expression inhibitors, primary screen, DLD-1 cells, luminescence; DLD-1 KLF5 promoter-luciferase reporter; inhibition, % at 5 µM; 0.23% of 290,000 active; AID 1700, 2009;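 active = inhibition above a per-plate limit of that plate's mean compound inhibition plus 3 SD, cut at about 60% in these data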;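 also: higher means less KLF5 promoter-driven luciferase light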
Platelet DG rel = inhibitors of platelet dense granule secretion, primary screen, cell-based, MLPCN, human platelets | human platelet-rich plasma, SFLLRN dense granule ATP release, luminescence | inhibition, %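 (compounds screened at 7.5 µM in platelet-rich plasma)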 | 0.22% of 300,000 active | AID 1663, 2009;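 active = mean replicate score, as percent of positive control, at or above 50; inconclusive = mean below 50 but at least one replicate at or above 50; inactive = mean and every replicate below 50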
Wee1 stabilizer = Wee1 degradation inhibitors, primary screen, cell-based, HeLa, Wee1K328M-luciferase, luminescence; HeLa Luc-Wee1K328M stability; 100% = proteasome inhibitor MG132 effect; reporter increase, % at 5 µM; AID 1321, 2008; Wee1-like protein kinase (Homo sapiens), P30291; 1.2% of 220,000 active;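 active = activation above the mean of all tested compounds plus 3 SD, set per screening run, cut at about 8.8% in these data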;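 also: cells exposed to compound for 20 h before luminescence read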
Target sequence (P30291 whole entry K328M): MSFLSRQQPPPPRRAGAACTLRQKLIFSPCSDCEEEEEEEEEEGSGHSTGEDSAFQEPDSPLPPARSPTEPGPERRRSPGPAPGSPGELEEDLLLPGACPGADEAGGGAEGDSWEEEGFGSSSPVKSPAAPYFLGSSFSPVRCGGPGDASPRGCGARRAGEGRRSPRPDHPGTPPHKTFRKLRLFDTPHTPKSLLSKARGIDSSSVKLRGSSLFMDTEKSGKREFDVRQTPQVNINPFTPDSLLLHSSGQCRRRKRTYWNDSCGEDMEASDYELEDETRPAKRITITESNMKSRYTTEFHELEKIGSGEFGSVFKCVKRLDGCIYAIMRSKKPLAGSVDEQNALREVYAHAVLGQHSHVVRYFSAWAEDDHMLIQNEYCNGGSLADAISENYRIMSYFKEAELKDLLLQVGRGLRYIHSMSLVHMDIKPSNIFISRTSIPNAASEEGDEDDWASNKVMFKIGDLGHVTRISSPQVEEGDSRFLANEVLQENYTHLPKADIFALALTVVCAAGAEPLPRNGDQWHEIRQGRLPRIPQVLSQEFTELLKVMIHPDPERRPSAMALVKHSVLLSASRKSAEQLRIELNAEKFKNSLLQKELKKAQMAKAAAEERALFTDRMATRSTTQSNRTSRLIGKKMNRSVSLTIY
Of the large screens only hits and unclear results are named; the others gave an inactive call. Sampled rows, rich in hits. Any-hit rate of the full collection: about 2.1%.

C#CC(=O)N(c1ccc(OC)cc1OC)C(C(=O)NC1CCCC1)c1cccs1 (centres undefined)	aSyn UTR inh 92
O/N=C1/C2C3CC4C5C3C1C5C1(OCCO1)C42 (centres undefined)	HIF activator 61
CCCCCCCn1c2c(c(=N)c3ccccc31)CCC2	aSyn UTR inh 79
O=C(N/N=C/c1cccnc1)c1ccc(NC(=O)c2ccc(Cl)cc2)cc1	HIF activator 39 (no result: Wee1 stabilizer)
Cn1c(=O)n(C)c2cc(S(=O)(=O)NCc3ccccc3)ccc21	Platelet DG rel 51.7
COc1ccc(N2CCN(C(=S)NCCc3ccccc3)CC2)cc1	Wee1 stabilizer 9.4
COc1ccc(NC(=O)Cn2nnc(-c3ccccc3NC(=O)c3cccs3)n2)cc1	none
CC(C)COc1ccc(C(=O)Nc2ccc([N+](=O)[O-])cc2)cc1	HIF activator 15
O=C(COC(=O)c1c2c(nc3ccccc13)/C(=C/c1ccco1)CC2)NC1CCCC1	none
CN1CCN(S(=O)(=O)c2ccc(NC(=O)c3ccc(F)cc3Cl)cc2)CC1	none (no result: Wee1 stabilizer)
COc1cc(NC(=S)N2CCCC2)cc(OC)c1	none (no result: HIF activator, aSyn UTR inh, Platelet DG rel, Wee1 stabilizer)
c1ccc(-c2cn3nc4c(nc3n2)CCCC4)cc1	aSyn UTR inh 109
CC(Oc1ccccc1F)C(=O)Nc1ccc2ccccc2c1 (centres undefined)	Wee1 stabilizer 9.3
Cc1ccccc1C(=O)Nc1nnc(-c2ccco2)s1	aSyn UTR inh 65
O=C(NC(=S)Nc1ccccn1)c1cccc([N+](=O)[O-])c1	HIF activator 709.1
CC(C)CNC(=O)c1ccc(NC(=O)c2cccs2)cc1	none
COc1ccc(C2(O)CC3CCC(C2)N3c2cc(C)nc(-c3ccccc3)n2)cc1 (centres undefined)	none
CCOc1cc(/C=C2/NC(=S)NC2=O)ccc1OCc1ccc([N+](=O)[O-])cc1	aSyn UTR inh 62
Cc1ccc(C(=O)OCCN(C)Cc2ccccc2)cc1	Wee1 stabilizer 9.2
O=C(Oc1c(CN2CCOCC2)cc(Cl)c2cccnc12)c1ccccc1Cl	aSyn UTR inh 105
Cc1c(NC(=O)c2cccs2)c(=O)n(-c2ccccc2)n1C	none
C=CCNC(=O)/C(C#N)=C/c1cc(Br)ccc1OC	Wee1 stabilizer 11
O=C(Cc1cccc2ccccc12)Nc1c(F)cccc1F	none (no result: Wee1 stabilizer)
O=C(Oc1c(Cl)cc(Cl)c2cccnc12)c1cccs1	none
Oc1ccc(Oc2ccc(Oc3ccc(O)cc3)cc2)cc1	none (no result: Wee1 stabilizer)
O=C(N/N=C/c1cc(Br)ccc1O)c1cccc(N2CCCC2=O)c1	HIF activator 42, aSyn UTR inh 68
COc1ccc(C(=O)Nc2nnc(Cc3ccc(OC)c(OC)c3)s2)cc1	none (no result: Wee1 stabilizer)
CS(=O)(=O)Nc1cccc2cccnc12	none (no result: HIF activator, aSyn UTR inh, Platelet DG rel)
CCCNC(=O)Nc1cc(OC)c(OC)cc1Cc1nccc2cc(OC)c(OC)cc12	none (no result: Wee1 stabilizer)
CCN(CC(=O)Nc1ccc(NC(C)=O)cc1)C(=O)c1ccccc1SCc1c(C)noc1C	none (no result: KLF5 inhibitor, Wee1 stabilizer)
CS(=O)(=O)c1ccc2nc(NC(=O)C3CC3)sc2c1	HIF activator 15.3 (no result: KLF5 inhibitor, Wee1 stabilizer)
COc1ccc([N+](=O)[O-])cc1NC(=O)/C=C/C(=O)O	none
COc1ccccc1-c1nnc2sc(-c3cc4ccccc4o3)nn12	aSyn UTR inh 76.3
CCC(CC)C(=O)Nc1nnc(S(=O)(=O)N2c3ccccc3CC2C)s1 (centres undefined)	none (no result: Wee1 stabilizer)
C=CCOc1ccc(/C=C2\SC(N)=NC2=O)cc1OC	HIF activator 12 (no result: Wee1 stabilizer)
Brc1ccc(-c2cn3nc4c(nc3n2)CCCC4)cc1	aSyn UTR inh 93
COc1ccc(NS(=O)(=O)c2ccc(F)c(Cl)c2)cn1	none (no result: Wee1 stabilizer)
O=C(Nc1ccc([N+](=O)[O-])cc1)Nc1nc(-c2ccc(Cl)s2)cs1	aSyn UTR inh 92
COc1ccc(C(=O)COC(=O)c2cccc(-n3cnnn3)c2)c(OC)c1	none (no result: KLF5 inhibitor, Wee1 stabilizer)
Cc1ccc(F)cc1NC(=O)CCC(=O)c1cccs1	none
Cc1ccc(NC(=O)NC2(C(=O)NCc3ccccc3)CCCCC2)cc1	none
CCCCC1(CO)C(=O)N(c2ccccc2)N(c2ccccc2)C1=O	none
Oc1ccccc1/C=N/Nc1nccnc1Cl	HIF activator 126.6, aSyn UTR inh 88.4
COc1cccc2c1C(=O)c1c(O)c3c(c(O)c1C2=O)C[C@@](O)(C(=O)CO)C[C@@H]3O[C@H]1C[C@H](N)[C@@H](O)[C@H](C)O1	aSyn UTR inh 109 (no result: KLF5 inhibitor, Wee1 stabilizer)
CCSc1nnc(NC(=O)c2ccccn2)s1	aSyn UTR inh 67

Source: PubChem BioAssay (several laboratories)
